Measurements from PubChem BioAssay (Tox21).
Inconclusive results are not listed. Calls of active or inactive are those of the source. Unless noted, calls follow the shape of the dose curve; as a rule, active = well fitted curve in the direction sought with a large enough effect in the repeat runs; inconclusive = weak or mixed curves; inactive = no such curve, though single readings can be large; an effect the other way counts as inactive or inconclusive.

Legend:
[1] = qHTS assay to identify small molecule agonists of the peroxisome proliferator-activated receptor delta (PPARd) signaling pathway - cell viability counter screen (AID 743211); also: nearly all actives have a fitted effect of over 55% in size
How it was run: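 PPARd-bla HEK293H cells (UAS-beta-lactamase reporter) were treated with compounds for 17 h at 37 C. Viability was then read in the same wells by CellTiter-Glo luminescence after 30 min at room temperature.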

[2] = biological target: Peroxisome proliferator-activated receptor delta (Homo sapiens) (UniProt Q03181); assay: qHTS assay to identify small molecule antagonists of the peroxisome proliferator-activated receptor delta (PPARd) signaling pathway (AID 743215; active = well fitted inhibition curve with a large enough effect in the signal ratio in the repeat runs, not every such curve was filed as active; the % refers to the signal ratio;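 also: cells stimulated with agonist L165041 at 300 nM final during compound exposure; series mostly up to about 62 µM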)
How it was run: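 Fluorescence from cleaved LiveBLAzer B/G FRET substrate (2 h, room temperature) reports PPARd-driven beta-lactamase in HEK293H UAS-bla cells. Cells had been treated 17 h at 37 C with compound plus 300 nM final L165041.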

[3] = qHTS assay to identify small molecule agonists of the farnesoid-X-receptor (FXR) signaling pathway - cell viability counter screen (AID 743218); also: nearly all actives have a fitted effect of over 45% in size
How it was run: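 Readout: CellTiter-Glo luminescence, 30 min RT, multiplexed after the FXR-bla FRET reading. HEK 293T FXR-UAS-bla cells received compound 5 h post-plating and were incubated 16 h at 37 C.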

[4] = qHTS assay to identify small molecule antagonists of the farnesoid-X-receptor (FXR) signaling pathway - cell viability counter screen (AID 743221; active = well fitted cell-killing curve with a large enough effect in the repeat runs, not every such curve was filed as active; also: nearly all actives have a fitted effect of over 50% in size)
How it was run: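 FXR-UAS-bla HEK 293T cells were treated with test compounds plus chenodeoxycholic acid (50 uM final) for 16 h at 37 C. Cell viability in the same wells was then read as CellTiter-Glo luminescence after 30 min at room temperature.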

[5] = biological target: Vitamin D3 receptor (Homo sapiens) (UniProt P11473); assay: qHTS assay to identify small molecule agonists of the vitamin D receptor (VDR) signaling pathway (AID 743222; calls by dose curve)
How it was run: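 Following 4 h attachment at 37C, VDR-bla cells (2,000 per well) received DMSO-dissolved compounds or controls. After 16 h incubation, LiveBLAzer B/G FRET substrate was added and fluorescence read 2 h later at room temperature.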

[6] = qHTS assay to identify small molecule agonists of the vitamin D receptor (VDR) signaling pathway - cell viability counter screen (AID 743224); also: series mostly up to about 63 µM; nearly all actives have a fitted effect of over 50% in size
How it was run: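 In parallel with the bla FRET readout, cytotoxicity toward VDR-bla cells after 16 h compound exposure was assessed by CellTiter-Glo, with luminescence recorded after a 30 min room-temperature incubation.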

[7] = qHTS assay to identify small molecule antagonists of the vitamin D receptor (VDR) signaling pathway - cell viability counter screen (AID 743225); also: nearly all actives have a fitted effect of over 50% in size
How it was run: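 VDR-bla HEK 293T cells, 4 h pre-incubation at 37C, then compound plus 1-alpha,25-dihydroxyvitamin D3 (3 nM final) for 16 h. After the beta-lactamase FRET read, CellTiter-Glo was added to the same wells; luminescence after 30 min at room temperature.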

[8] = qHTS assay to identify small molecule agonists of the NFkB signaling pathway (AID 1159509; active = well fitted curve in the direction sought with a large enough effect in the signal ratio in the repeat runs, not every such curve was filed as active; the % refers to the signal ratio; also: series mostly up to about 61 µM)
How it was run: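 Pathway activation was measured in ME-180 cells stably expressing beta-lactamase under NF-kB response element control. Substrate cleavage was read as the 460/530 nm emission shift after 5 hr compound incubation.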

[9] = qHTS assay to identify small molecule agonists of the NFkB signaling pathway - cell viability counter screen (AID 1159515; calls by dose curve; also: series mostly up to about 61 µM; nearly all actives have a fitted effect of over 55% in size)
How it was run: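 Plate 2,000 NFkB-bla ME-180 cells/well; incubate overnight. Add compounds, 5 hr at 37 C. Add FRET substrate, 1.5 hr RT. Add CellTiter-Glo, 30 min RT; read luminescence.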

[10] = qHTS assay to identify small molecule agonists of the endoplasmic reticulum stress response signaling pathway (AID 1159516; active = well fitted activation curve with a large enough effect in the signal ratio in the repeat runs, not every such curve was filed as active; the % refers to the signal ratio)
How it was run: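 Beta-lactamase expression from the ER stress response element in HeLa reporter cells is quantified with the LiveBLAzer B/G FRET substrate, read at 405 nm excitation after 2 hr at room temperature, following 5 hr compound treatment at 37 C.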

[11] = qHTS assay to identify small molecule agonists of the endoplasmic reticulum stress response signaling pathway - cell viability counter screen (AID 1159517; calls by dose curve; also: series mostly up to about 61 µM; nearly all actives have a fitted effect of over 50% in size)
How it was run: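 Cpd-treated ESRE-bla HeLa (5 hr, 37 C) → LiveBLAzer 2 hr RT → CellTiter-Glo 30 min RT → luminescence.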

[12] = biological target: Nuclear receptor ROR-gamma (Homo sapiens) (UniProt P51449); assay: qHTS assay to identify small molecule antagonists of the retinoid-related orphan receptor gamma (ROR-gamma) signaling pathway (AID 1159521)
How it was run: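 Tet-on RORγ CHO cells carrying a ROR response element–luciferase reporter were pretreated with compounds for 2 h, then induced with 1 uM (final) doxycycline hyclate for 16 h at 37 C. Antagonism was read as decreased ONE-Glo luminescence.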

[13] = qHTS assay to identify small molecule agonists of the AP-1 signaling pathway - cell viability counter screen (AID 1159525; calls by dose curve; also: nearly all actives have a fitted effect of over 55% in size)
How it was run: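 Each titration point was normalised to DMSO and tetra n-octyl ammonium bromide controls. The read was Cell Titer Glo luminescence after 30 min at RT, following 5 h compound exposure of ME-180 AP-1-bla cells at 37 °C.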

[14] = qHTS assay to identify small molecule agonists of the AP-1 signaling pathway (AID 1159526; calls by dose curve)
[15] = biological target: Peroxisome proliferator-activated receptor delta (Homo sapiens) (UniProt Q03181); assay: qHTS assay to identify small molecule agonists of the peroxisome proliferator-activated receptor delta (PPARd) signaling pathway (AID 743212; calls by dose curve)
How it was run: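 Cells expressing a UAS-driven beta-lactamase reporter (PPARd-bla HEK293H) were given test compounds after a 5 h settle and kept at 37 C. Reporter activity was then measured as FRET fluorescence using LiveBLAzer B/G substrate.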

[16] = qHTS assay to identify small molecule antagonists of the peroxisome proliferator-activated receptor delta (PPARd) signaling pathway - cell viability counter screen (AID 743213); also: nearly all actives have a fitted effect of over 50% in size
How it was run: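 HEK293H cells with the PPARd UAS-bla reporter, co-treated 17 h at 37 C with compounds and L165041 (300 nM final), were lysed with CellTiter-Glo. Luminescence indicated viable cell content.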

[17] = biological target: Bile acid receptor (Homo sapiens) (UniProt Q96RI1); assay: qHTS assay to identify small molecule agonists of the farnesoid-X-receptor (FXR) signaling pathway (AID 743220; active = well fitted activation curve with a large enough effect in the signal ratio in the repeat runs, not every such curve was filed as active; the % refers to the signal ratio)
How it was run: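 FXR-UAS-bla HEK 293T cells carrying a UAS-driven beta-lactamase reporter were plated for 5 h at 37C/5% CO2, then exposed to DMSO-dissolved Tox21 10K compounds for 16 h at 37C. A LiveBLAzer B/G FRET substrate was loaded for 2 h at room temperature before fluorescence reading.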

[18] = biological target: Vitamin D3 receptor (Homo sapiens) (UniProt P11473); assay: qHTS assay to identify small molecule antagonists of the vitamin D receptor (VDR) signaling pathway (AID 743223; active = well fitted inhibition curve with a large enough effect in the signal ratio in the repeat runs, not every such curve was filed as active; the % refers to the signal ratio)
How it was run: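 VDR-bla cells were plated, incubated 4 h at 37C, then given compound and 1alpha,25-dihydroxyvitamin D3 (3 nM final). After 16 h at 37C, LiveBLAzer B/G FRET substrate was added for 2 h at room temperature and fluorescence read.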

[19] = biological target: Bile acid receptor (Homo sapiens) (UniProt Q96RI1); assay: qHTS assay to identify small molecule antagonists of the farnesoid-X-receptor (FXR) signaling pathway (AID 743217; active = well fitted inhibition curve with a large enough effect in the signal ratio in the repeat runs, not every such curve was filed as active; the % refers to the signal ratio)
How it was run: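 FRET fluorescence after 2 h room-temperature LiveBLAzer loading gives the readout. Prior step: FXR-bla HEK 293T cells, seeded and incubated 5 h, received test compounds plus 50 uM final CDCA for 16 h at 37 °C.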

[20] = qHTS assay to identify small molecule antagonists of the retinoid-related orphan receptor gamma (ROR-gamma) signaling pathway - cell viability counter screen (AID 1159520); also: nearly all actives have a fitted effect of over 50% in size
How it was run: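 Tet-on ROR gamma CHO cells (1,000/well) were plated 4 hr, given compounds in DMSO for 2 hr at 37 C, then induced with 1 uM final doxycycline for 16 hr. Viability was read as ATP by CellTiter-Glo luminescence after 30 min.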

Measured: Potency

Chain of Bile acid receptor (Homo sapiens) (Q96RI1 whole entry, looked up): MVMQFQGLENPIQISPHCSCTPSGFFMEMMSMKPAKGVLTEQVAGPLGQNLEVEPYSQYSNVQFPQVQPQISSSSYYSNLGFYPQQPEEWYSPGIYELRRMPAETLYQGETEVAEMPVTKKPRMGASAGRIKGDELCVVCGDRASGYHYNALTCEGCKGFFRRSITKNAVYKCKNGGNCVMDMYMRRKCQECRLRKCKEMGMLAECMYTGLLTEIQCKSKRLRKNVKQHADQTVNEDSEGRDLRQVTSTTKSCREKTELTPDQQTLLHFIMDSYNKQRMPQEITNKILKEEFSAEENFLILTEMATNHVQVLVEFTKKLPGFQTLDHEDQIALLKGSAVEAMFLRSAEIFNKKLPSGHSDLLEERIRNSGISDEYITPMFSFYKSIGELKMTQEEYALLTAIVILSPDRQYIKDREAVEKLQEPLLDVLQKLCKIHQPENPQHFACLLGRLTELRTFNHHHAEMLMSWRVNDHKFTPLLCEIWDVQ
Chain of Vitamin D3 receptor (Homo sapiens) (P11473 whole entry, looked up): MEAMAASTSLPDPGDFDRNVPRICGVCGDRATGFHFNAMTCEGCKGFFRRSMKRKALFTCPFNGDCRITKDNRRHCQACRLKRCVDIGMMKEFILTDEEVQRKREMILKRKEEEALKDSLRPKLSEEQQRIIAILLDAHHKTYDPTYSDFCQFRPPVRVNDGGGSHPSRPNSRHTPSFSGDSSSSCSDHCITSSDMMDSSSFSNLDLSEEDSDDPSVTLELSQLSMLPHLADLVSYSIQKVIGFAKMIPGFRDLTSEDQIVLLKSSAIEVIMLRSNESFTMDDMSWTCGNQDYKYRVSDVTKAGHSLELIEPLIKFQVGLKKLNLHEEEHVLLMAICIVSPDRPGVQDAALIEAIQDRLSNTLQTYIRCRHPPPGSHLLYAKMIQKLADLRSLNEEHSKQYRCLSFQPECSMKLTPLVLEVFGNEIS
Chain of Peroxisome proliferator-activated receptor delta (Homo sapiens) (Q03181 whole entry, looked up): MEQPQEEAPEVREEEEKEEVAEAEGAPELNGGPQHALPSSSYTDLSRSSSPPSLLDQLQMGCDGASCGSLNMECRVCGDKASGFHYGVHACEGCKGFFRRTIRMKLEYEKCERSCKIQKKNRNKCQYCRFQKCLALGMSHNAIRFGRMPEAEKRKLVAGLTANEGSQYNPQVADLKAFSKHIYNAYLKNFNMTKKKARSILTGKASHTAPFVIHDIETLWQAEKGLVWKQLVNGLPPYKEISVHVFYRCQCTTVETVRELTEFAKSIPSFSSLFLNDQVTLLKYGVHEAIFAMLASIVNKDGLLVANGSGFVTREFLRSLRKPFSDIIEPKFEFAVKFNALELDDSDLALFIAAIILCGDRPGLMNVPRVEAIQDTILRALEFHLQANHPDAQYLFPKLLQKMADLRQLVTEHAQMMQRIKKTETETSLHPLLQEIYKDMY

Oc1ccc2c(c1)OC[C@@H](N1CCC(O)(c3ccc(F)cc3)CC1)[C@H]2O
not listed: [15] | [16] | [17] | [18] | [19] | [20]
inactive: all other assays above

Cc1ccccc1Br
not listed: [19] | [20]
inactive: all other assays above

CC(=O)N[C@@H](CCC(N)=O)C(=O)O
not listed: [1] | [3] | [7] | [20]
inactive: all other assays above

COC(C(=O)O)c1ccccc1 (stereo not given)
not listed: [1] | [5] | [13] | [19]
inactive: all other assays above

CCC(C)OC(=O)N1CCCCC1CCO (stereo not given)
not listed: [2] | [3] | [13] | [15] | [19]
inactive: all other assays above

CC(C)(C)CC(C)(C)N
not listed: [4] | [17] | [19] | [20]
inactive: all other assays above

C=CCOc1nc(OCC=C)nc(OCC=C)n1
inactive: [1] | [2] | [5] | [6] | [8] | [9] | [10] | [11] | [20] | [12] | [14]

NC(N)=NS(=O)(=O)c1ccc(N)cc1
not listed: [1] | [4] | [5] | [15] | [18] | [19] | [20]
inactive: all other assays above

COc1ccc(N=[N+]([O-])c2ccc(OC)cc2)cc1
not listed: [2] | [3] | [13] | [17] | [19] | [20]
inactive: all other assays above

C[C@H](O)C(=O)Nc1c(I)c(C(=O)NC(CO)CO)c(I)c(C(=O)NC(CO)CO)c1I
not listed: [3] | [4] | [13] | [15] | [17] | [19]
inactive: all other assays above

OCCCCCCO
not listed: [3] | [5] | [20]
inactive: all other assays above

CC(C)c1cccc(O)c1
not listed: [4] | [17] | [19] | [20]
inactive: all other assays above

O=C(O)c1ccccc1-c1ccc(C(F)(F)F)cc1
not listed: [15] | [18] | [19] | [20]
inactive: all other assays above

O=C1OC(=O)c2cc([N+](=O)[O-])ccc21
not listed: [1] | [3] | [13] | [17] | [19]
inactive: all other assays above

CNc1ncnc2nc[nH]c12
not listed: [4] | [5] | [16] | [17] | [18] | [19] | [20]
inactive: all other assays above

NS(=O)(=O)c1cc2c(cc1C(F)(F)F)NC(Cc1ccccc1)NS2(=O)=O (stereo not given)
not listed: [2] | [3] | [13] | [17] | [19] | [20]
inactive: all other assays above

CCCCCCCCCCCl
not listed: [4] | [19] | [20]
inactive: all other assays above

CCCCC1CCCCC(=O)O1 (stereo not given)
not listed: [4] | [15] | [17] | [19] | [20]
inactive: all other assays above
